Laboratory results as given in the supplement of paper PMC6853941.
Unmarked numbers belong to inactive results.

System: MCF10A
Test: perturbation Mahalanobis distance of morphological profile vs DMSO controls (Mahalanobis distance (SD units)); higher = stronger morphological change, active = 7 or more
Settings: 72 h
Method: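 MCF10A cells were seeded onto drugs dispensed acoustically into 384-well plates, using one dose per drug chosen from its human peak plasma concentration, and incubated for 72 h at 37 °C. Cells were stained for DNA, tubulin and mitochondria and imaged; 78 CellProfiler features were extracted, plate-normalised and compared with DMSO wells.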

[1] = screen batch: Batch2_Mahalanobis_Distance
[2] = screen batch: Batch1_Mahalanobis_Distance

SMILES	perturbation Mahalanobis distance [1]	perturbation Mahalanobis distance [2]
N#C[C@@H]1C[C@@H]2C[C@@H]2N1C(=O)[C@@H](N)C12CC3CC(CC(O)(C3)C1)C2 [Saxagliptin] (0.38 µM)	3.33	
O=C1C(CCS(=O)c2ccccc2)C(=O)N(c2ccccc2)N1c1ccccc1 (racemic) [(+/-)-Sulfinpyrazone] (41.84 µM)	2.61	3.46
N=c1nc(N2CCCCC2)cc(N)n1O [Minoxidil] (6 µM)	2.8	6.53
NNc1nncc2ccccc12 [Hydralazine] (15.6 µM)	3.91	4.07
C#CCN(C)Cc1ccccc1 [Pargyline] (1.9 µM)	3.63	3.93
O=C(Nc1ncc([N+](=O)[O-])s1)c1ccccc1O [Tizoxanide] (48.8 µM)	3	
COc1cc(C)c(/C=C/C(C)=C/C=C/C(C)=C/C(=O)O)c(C)c1C [Acitretin] (7.7 µM)		6.19
CC1=NS(=O)(=O)c2cc(Cl)ccc2N1 [Diazoxide] (86.7 µM)		2.69
O=c1n(CCCN2CCN(c3cccc(Cl)c3)CC2)nc2ccccn12 [Trazodone] (21.5 µM)	3.12	2.62
CC[C@]1(O)C[C@H]2CN(CCc3c([nH]c4ccccc34)[C@@](C(=O)OC)(c3cc4c(cc3OC)N(C)[C@H]3[C@@](O)(C(=O)OC)[C@H](OC(C)=O)[C@]5(CC)C=CCN6CC[C@]43[C@@H]65)C2)C1 [Vinblastine] (0.12 µM)		11.4 (active)
C[N+](C)(C)CCOC(=O)CCC(=O)OCC[N+](C)(C)C [Succinylcholine Chloride] (12.65 µM)	2.84	2.23
CC(C)(C#N)c1cc(Cn2cncn2)cc(C(C)(C)C#N)c1 [Anastrozole] (0.51 µM)	3.49	3.5
NC(=O)OCC(COC(N)=O)c1ccccc1 [Felbamate] (205.7 µM)	2.91	2.24
OCCN(CCO)c1nc(N2CCCCC2)c2nc(N(CCO)CCO)nc(N3CCCCC3)c2n1 [Dipyridamole] (19.8 µM)	3.01	2.41
COc1cc2ncnc(Nc3ccc(F)c(Cl)c3)c2cc1OCCCN1CCOCC1 [Gefitinib] (34.7 µM)	3.28	
C[C@H]1O[C@@H](O[C@H]2[C@@H](O)C[C@H](O[C@H]3[C@@H](O)C[C@H](O[C@H]4CC[C@@]5(C)[C@H](CC[C@@H]6[C@@H]5CC[C@]5(C)[C@@H](C7=CC(=O)OC7)CC[C@]65O)C4)O[C@@H]3C)O[C@@H]2C)C[C@H](O)[C@@H]1O [Digitoxin] (0.16 µM)	17.9 (active)	12.1 (active)
CCN(CC)C(=O)/C(C#N)=C/c1cc(O)c(O)c([N+](=O)[O-])c1 [Entacapone] (6.6 µM)	2.48	1.99
O=C1CN(/N=C/c2ccc(-c3ccc([N+](=O)[O-])cc3)o2)C(=O)N1 [Dantrolene] (23.9 µM)	3.85	2.62
O=c1[nH]cc(F)c(=O)[nH]1 [5-Fluorouracil] (2.5 µM)	16.5 (active)	7.34 (active)
COc1ccccc1Oc1c(NS(=O)(=O)c2ccc(C(C)(C)C)cc2)nc(-c2ncccn2)nc1OCCO [Bosentan] (33.6 µM)	5.42	3.04
N[C@@H](CC(=O)N1CCn2c(nnc2C(F)(F)F)C1)Cc1cc(F)c(F)cc1F [Sitagliptin] (4.8 µM)	2.49	2.76
NC(N)=NC(=O)c1nc(Cl)c(N)nc1N [Amiloride] (1.1 µM)	3.78	5.52
CN1CCN(CCCN2c3ccccc3Sc3ccc(C(F)(F)F)cc32)CC1 [Trifluoperazine] (0.12 µM)	3.67	1.97
CC1(C)N=C(N)N=C(N)N1c1ccc(Cl)cc1 [Cycloguanil] (3.4 µM)	2.22	2.56
CC(C)NCC(O)COc1ccc(CC(N)=O)cc1 (configuration not stated) [Atenolol] (18.8 µM)	2.25	2.37
N[C@@H]1CONC1=O [D-Cycloserine] (98 µM)	9.13 (active)	7.56 (active)
CCN(CC)C(=O)N1CCN(C)CC1 [Diethylcarbamazine] (6.3 µM)	2.16	2.96

SMILES	perturbation Mahalanobis distance [1]	perturbation Mahalanobis distance [2]
CN(C)CCCC1(c2ccc(F)cc2)OCc2cc(C#N)ccc21 (configuration not stated) [Citalopram] (3.1 µM)	2.43	2.77
CCOC(=O)C1=C[C@@H](OC(CC)CC)[C@H](NC(C)=O)[C@@H](N)C1 [Oseltamivir] (1 µM)	1.77	2.31
CO[C@H]1CC2CC[C@@H](C)[C@@](O)(O2)C(=O)C(=O)N2CCCC[C@H]2C(=O)O[C@H]([C@H](C)C[C@@H]2CC[C@@H](OCCO)[C@H](OC)C2)CC(=O)[C@H](C)/C=C(\C)[C@@H](O)[C@@H](OC)C(=O)[C@H](C)C[C@H](C)/C=C/C=C/C=C/1C [Everolimus] (0.95 µM)	9.89 (active)	5.37
CCN(CC)C(=S)SSC(=S)N(CC)CC [Disulfiram] (6.7 µM)	3	2.16
CO/N=C(\C(=O)N[C@@H]1C(=O)N2C(C(=O)O)=C(CSc3nnnn3C)CS[C@H]12)c1csc(N)n1 [Cefmenoxime] (183.8 µM)	4.1	3.87
Nc1ccn([C@@H]2O[C@H](CO)[C@@H](O)[C@@H]2O)c(=O)n1 [Cytarabine] (10.3 µM)	17.9 (active)	12.2 (active)
O=C1Nc2ccc(Cl)cc2[C@@](C#CC2CC2)(C(F)(F)F)O1 [Efavirenz] (28.8 µM)	4.25	3.91
C[C@@H](NCCCc1cccc(C(F)(F)F)c1)c1cccc2ccccc12 [Cinacalcet] (0.4 µM)	2.58	2.7
Cn1nnc2c(C(N)=O)ncn2c1=O [Temozolomide] (70.6 µM)	2.12	3.51
O=C1C(=O)c2ccccc2C(O)=C1C1CCC(c2ccc(Cl)cc2)CC1 (configuration not stated) [Atovaquone] (37.9 µM)	1.78	3.34
O=C(O)P(=O)(O)O [Foscarnet] (887 µM)	2.62	3.95
COCc1c(C(C)C)nc(C(C)C)c(/C=C/[C@@H](O)C[C@@H](O)CC(=O)O)c1-c1ccc(F)cc1 [Cerivastatin] (0.46 µM)	13.1 (active)	13.3 (active)
CNC[C@H](O)c1ccc(O)c(O)c1 [Epinephrine] (27.3 µM)	2.89	2.67
c1cnc2cc3c(cc2n1)C1CNCC3C1 [Varenicline] (0.24 µM)	2.29	2.52
COC(=O)Nc1nc2ccc(C(=O)c3ccccc3)cc2[nH]1 [Mebendazole] (1.7 µM)	3.69	5.89
Nc1nc(N)c2nc(-c3ccccc3)c(N)nc2n1 [Triamterene] (2 µM)	4.38	3.18
CCS(=O)(=O)CCn1c([N+](=O)[O-])cnc1C [Tinidazole] (192.9 µM)	2.69	2.45
C[N+](C)(C)CCOC(N)=O [Carbachol] (37 µM)	2.82	2.88
C#C[C@]1(O)CC[C@H]2[C@@H]3CCc4cc(O)ccc4[C@H]3CC[C@@]21C [Ethinyl Estradiol] (23 µM)	3.63	5.9
COc1cnc(NS(=O)(=O)c2ccc(N)cc2)nc1 [Sulfameter] (322.8 µM)	3.67	6.64
COC(=O)[C@H](c1ccccc1Cl)N1CCc2sccc2C1 [Clopidogrel] (0.12 µM)	2.59	3.1
CO[C@H]1/C=C/O[C@@]2(C)Oc3c(C)c(O)c4c(c3C2=O)C2=NC3(CCN(CC(C)C)CC3)NC2=C(NC(=O)/C(C)=C\C=C\[C@H](C)[C@H](O)[C@@H](C)[C@@H](O)[C@@H](C)[C@H](OC(C)=O)[C@@H]1C)C4=O [Rifabutin] (0.89 µM)	3.99	6.13
CCCSc1ccc2nc(NC(=O)OC)[nH]c2c1 [Albendazole] (28.3 µM)	15.4 (active)	13.8 (active)
CCCc1nc(C(C)(C)O)c(C(=O)O)n1Cc1ccc(-c2ccccc2-c2nn[nH]n2)cc1 [Olmesartan] (10 µM)	2.24	2.22
COC(=O)C1=C(C)NC(C)=C(C(=O)OCC(C)C)C1c1ccccc1[N+](=O)[O-] (configuration not stated) [Nisoldipine] (13 µM)	2.36	2.36
NS(=O)(=O)Cc1noc2ccccc12 [Zonisamide] (141.4 µM)	2.95	2.42
CC(C)(C)C(=O)OCC(=O)[C@H]1CC[C@H]2[C@@H]3CCC4=CC(=O)CC[C@]4(C)[C@H]3CC[C@]12C [Desoxycorticosterone Pivalate] (0.72 µM)	3.54	4.89
